sEH inhibitor = soluble epoxide hydrolase (human) inhibition; recombinant human sEH enzymatic activity assay; inhibition, % at 2 µM; hit rate 0.34% among 91,000; AID 707; in the data active = inhibition above about 80%
Target sequence (P34913 whole entry, looked up): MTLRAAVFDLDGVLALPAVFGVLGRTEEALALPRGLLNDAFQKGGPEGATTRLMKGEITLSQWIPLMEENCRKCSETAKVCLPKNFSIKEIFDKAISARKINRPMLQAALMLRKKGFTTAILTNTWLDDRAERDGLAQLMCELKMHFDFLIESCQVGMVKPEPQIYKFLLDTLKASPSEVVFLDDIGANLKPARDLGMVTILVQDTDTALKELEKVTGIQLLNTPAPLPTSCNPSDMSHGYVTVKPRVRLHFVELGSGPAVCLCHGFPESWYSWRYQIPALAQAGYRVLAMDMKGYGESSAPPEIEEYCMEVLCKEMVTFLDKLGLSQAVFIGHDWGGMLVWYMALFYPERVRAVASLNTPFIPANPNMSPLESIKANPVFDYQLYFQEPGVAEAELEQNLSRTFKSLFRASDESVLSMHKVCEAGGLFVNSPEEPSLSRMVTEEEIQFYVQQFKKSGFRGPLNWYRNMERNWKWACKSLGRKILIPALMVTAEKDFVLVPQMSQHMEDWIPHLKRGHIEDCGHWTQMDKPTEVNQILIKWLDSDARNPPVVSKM
CYP2C19 activ = activators of human cytochrome P450 2C19; recombinant CYP2C19, luciferin-H EGE luminescence; hits give high values; 0 = fully inhibited enzyme, 1 = untreated enzyme; P33261; activation factor at 5 µM; 96,000 tested, under 10 active;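 active = activation factor of at least 2 at 5 µM in the primary screen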
CYP2C9 activ = CYP2C9 (human) activation. activation factor at 5 µM. hit rate 1.4% among 96,000. recombinant CYP2C9, luciferin-H conversion, luminescence; hits give high values; factor 1 = untreated enzyme, 0 = blocked;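 active = activation factor of 2 or more for CYP2C9 at a 5 µM dose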
sEH activator = soluble epoxide hydrolase (human) activation; P34913; activation, % at 2 µM; hit rate 0.04% among 91,000; purified human sEH enzymatic activity, activator screen; AID 717; in the data active = activation above about 37%
CYP2C19 inhib = blocks human cytochrome P450 2C19; P33261; CYP2C19 Supersomes, luciferin-H EGE luminescence, 30 min; inhibition, % at 5 µM; hit rate 21% among 96,000;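 active = CYP2C19 inhibition above a set limit at 5 µM in the primary screen, cut at about 50% in these data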
CYP2C9 inh = blocks human cytochrome P450 2C9 | inhibition, % at 5 µM | CYP2C9 Supersomes, luciferin-H conversion, luminescence | P11712 | hit rate 20% among 96,000;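 active = blocking of liver enzyme CYP2C9 beyond about 50% at 5 µM, limit read from the data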
Large screens that a line does not name were inactive. The list is not random: actives were taken first. Their share in the collection is about 27%.

CC(C)(C)NC(=O)CCN1CCOCC1	none
Cc1cc(C)c(C(=O)CSc2n[nH]c(=O)n2C2CC2)cc1C	CYP2C19 inhib 52, CYP2C9 inh 77
Cc1ccccc1NC(=O)CC1S/C(=N/c2nccs2)N(C)C1=O (stereo not given)	CYP2C19 inhib 90.0, CYP2C9 inh 97.8
O=C(c1ccc2c(c1)OCO2)N1CCN(c2ccc(Cl)cc2)CC1	CYP2C19 inhib 97, CYP2C9 inh 89
O=c1c2c3c(sc2n2c(=S)[nH]nc2n1Cc1ccccc1)CN(Cc1ccccc1)CC3	none (no result: CYP2C19 activ, CYP2C9 activ, CYP2C19 inhib, CYP2C9 inh)
CC(=O)CC(=O)Nc1ccccc1NC(C)=O	none
N#Cc1c(N)sc2c1CCN(CCc1ccccc1)C2	none (no result: CYP2C19 activ, CYP2C9 activ, CYP2C19 inhib, CYP2C9 inh)
CCc1ccc(N(C)S(=O)(=O)c2ccc3[nH]cc(C(=O)NCCN4CCOCC4)c(=O)c3c2)cc1	CYP2C9 inh 60.4
CCOC(=O)c1[nH]nc(-c2cc(CC)c(O)cc2O)c1-c1cscn1	none
CCOC(=O)c1sc(NC(=O)CSc2nnc(Cc3ccccc3)o2)c(C#N)c1C	CYP2C9 inh 90
O=C(O)Cn1c(CC(=O)N2CCCC2)nc2ccccc21	none
Cc1ccc(C(c2nnnn2CCC(C)C)N2CCN(C)CC2)cc1 (stereo not given)	none
CCN(CC)S(=O)(=O)c1ccc(NC(=O)COc2c(OC)cccc2OC)cc1	none
CC1=C(C(=O)N(C)C)C(c2cccs2)NC(=O)N1 (stereo not given)	none (no result: CYP2C19 activ, CYP2C9 activ, CYP2C19 inhib, CYP2C9 inh)
Cn1cnc2c1c(=O)n(Cc1ccc(F)cc1Cl)c(=O)n2C	none
O=C(Nc1nccs1)c1cc2c(s1)CCCCC2	none
CC1CC(C)CN(CC(=O)N2CCc3[nH]c4ccccc4c3C2)C1 (stereo not given)	CYP2C19 inhib 65.5
Cc1ccc(CCNC(=O)C2CCCN(S(=O)(=O)c3c(C)noc3/C=C/N(C)C)C2)cc1 (stereo not given)	CYP2C9 inh 69
c1ccc(-c2nnc(SCc3nc4ccccc4[nH]3)n2Cc2ccco2)nc1	CYP2C19 inhib 51.3, CYP2C9 inh 89.8
CCCC1=C(C(=O)OCC)C(c2ccccc2OCC)NC(=O)N1C (stereo not given)	CYP2C19 inhib 81.3, CYP2C9 inh 81.0
CCC(=O)N1CCc2cc(S(=O)(=O)N3CCc4ccccc4C3)ccc21	none
CCC(C)(C)n1nnnc1C(c1cc2cc(OC)ccc2[nH]c1=O)N1CCc2ccccc21 (stereo not given)	CYP2C19 inhib 62.6, CYP2C9 inh 99.6
Cc1cccc(NC(=S)N(CCN(C)C)C(C)c2ccccn2)c1 (stereo not given)	none
Cc1ccc(C)n1NC(=O)c1ccc(Cl)cc1	none
Cc1cccc(OC(=O)c2ccc3nccnc3c2)c1	CYP2C9 inh 53.7
CC(C)(C)C(=O)Nc1ccccc1C(=O)N1CCCC1	none (no result: CYP2C19 activ, CYP2C9 activ, CYP2C19 inhib, CYP2C9 inh)
CC1CCc2nc3ccc(S(=O)(=O)N4CCC(C(=O)N5CCCCC5)CC4)cc3c(C(=O)O)c2C1 (stereo not given)	none
CCOC(=O)c1ccc(NC(=O)CN(C)S(=O)(=O)c2ccc(OC)cc2)cc1	none
Cc1ccc(Cn2nnc3c(=O)[nH]c(C4CCCN(C(=O)Nc5ccc(F)cc5)C4)nc32)cc1 (stereo not given)	none
COCCn1c(SC)nnc1-c1c[nH]c2ccccc12	CYP2C19 inhib 52 (no result: sEH inhibitor, sEH activator)
COc1cc2c(C(=O)N3CCN(c4ccccc4)CC3)c(C)oc2cc1Br	CYP2C19 inhib 59, CYP2C9 inh 79
Cc1cc(C)c(S(=O)(=O)NCCn2ccc3ccccc32)c(C)c1	CYP2C9 inh 87.1
O=C(NC1CC2CCCC(C1)N2Cc1cccs1)N1CCOCC1 (stereo not given)	none
COc1ccc(N2C(=O)CC(N3CCN(C4CCc5ccccc5C4)CC3)C2=O)cc1 (stereo not given)	none
Cc1ccc(CN2C(=O)CCC2C(=O)NC2CCCC2)cc1 (stereo not given)	none
O=C(OCCN1CCOCC1)C(c1ccccc1)c1ccccc1	CYP2C19 inhib 70, CYP2C9 inh 56 (no result: sEH inhibitor, sEH activator)
CN(C(=O)C12CC3CC(CC(C3)C1)C2)C1(C)CCS(=O)(=O)C1 (stereo not given)	none
COc1ccc(CCNC(=O)CCS(=O)(=O)c2ccc(C)cc2)cc1OC	none
Cc1nc2c(C(=O)NCCc3ccccc3)c[nH]n2c(=O)c1Cl	CYP2C9 inh 64
Clc1ccc(Oc2cccc(/C=N/n3cnnc3)c2)cc1	CYP2C19 inhib 91, CYP2C9 inh 66
Cc1ccc(CSc2nc3ccccc3c(=O)n2CCCC(=O)NCc2ccco2)cc1	CYP2C19 inhib 74, CYP2C9 inh 98
CN(C(=S)NC1=CCS(=O)(=O)C1)C1CCCCC1	none
CCN1C(=O)C(O)(C2COC(C)(C)CC2=O)c2cc(Br)ccc21 (stereo not given)	none
COc1ccc(N2CC(C(=O)O)CC2=O)cc1 (stereo not given)	none (no result: CYP2C19 activ, CYP2C9 activ, CYP2C19 inhib, CYP2C9 inh)

High-throughput results (PubChem BioAssay)
